Test results from ChEMBL document CHEMBL1157539, “Thousands of chemical starting points for antimalarial lead identification” (Nature, 2010).

What was measured:
Format in all cases: functional
Plasmodium falciparum [1] = experiment: GSK_TCMDC: Inhibition of Plasmodium falciparum 3D7 in whole red blood cells, using parasite LDH activity as an index of growth. Test compounds present at 2uM
Plasmodium falciparum [2] = experiment: GSK_TCMDC: Inhibition of Plasmodium falciparum Dd2 in whole red blood cells, using parasite LDH activity as an index of growth. Test compounds present at 2uM
HepG2 = experiment: GSK_TCMDC: Percent inhibition of human HepG2 cell line. Test compounds present at 10uM.

SMILES | Inhibition (Plasmodium falciparum [1]) [%] | Inhibition (Plasmodium falciparum [2]) [%] | Inhibition (HepG2) [%]
O=C(Nc1cc(F)cc(F)c1)N1CCOC(CCN2CCC(c3ccccc3)CC2)(c2ccc(Cl)c(Cl)c2)C1 (stereo not drawn) | 91 | 69 | 31
N#Cc1c(-c2ccccc2)cn2c1[nH]c(=O)c1ccccc12 | 92 | 95 | 0
Cc1cc(N[C@@H](CC(C)C)C(=O)NCCOc2ccccc2)nc(Nc2ccccc2)n1.O=C(O)C(F)(F)F | 93 | 9 | 9
CCOc1cc2c(cc1OCC)C(c1ccc(O)c(Cl)c1)NCC2.Cl (stereo not drawn) | 98 | 98 | 6
CCOc1ccc2c(=NN=Cc3cccc(OC)c3OC)cc(C)[nH]c2c1 | 100 | 85 | 4
CCN(CC)CCCC(C)Nc1c2cc(OC)ccc2nc2cc(Cl)c([N+](=O)[O-])cc12 (stereo not drawn) | 100 | 89 | 12
NCCc1cccc(-c2cnc3[nH]cc(-c4ccc(C(=O)O)cc4)c3c2)c1.O=C(O)C(F)(F)F | 99 | 98 | 4
CC(C)(C)c1ccc(CN2CCC(CNC(=O)c3cc(-c4ccccc4C(F)(F)F)cs3)C2)cc1.O=C(O)C(F)(F)F (stereo not drawn) | 92 | 11 | 61
COC(=O)/C=C/c1ccc(CCC(C)NCC(O)c2cccc(Cl)c2)cc1 (stereo not drawn) | 94 | 77 | 5
O=C(/C=C/c1ccc(Cl)c(Cl)c1)NCCC(CN1CCC(c2c[nH]c3ccccc23)CC1)c1ccccc1 (stereo not drawn) | 100 | 42 | 84
CN(C)CCN(C)Cc1ccc(-c2ccc3c(Nc4ccc(F)cc4Cl)ccnc3c2)o1 | 100 | 100 | 31
